The values that follow come from PubChem BioAssay (NCI).

Compounds without any hit were thinned out: in the full panel of roughly 83,000, 20% have a hit.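 Single-dose data. Exposure time 48 hours. Values below 10 considered active.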 A number with no mark means an inactive call. The source made the active and inactive calls.

The test system of this assay is HL-60(TB) leukemia. The experiment in a line: NCI-60 one-dose screen, 48 h (100 = growth as untreated, 0 = no growth, -100 = all killed). To be noted: 10 µM unless noted.
With `O=C1/C(=C\c2cccnc2)SC(=S)N1CCc1ccc(O)cc1`, the growth is 18%.
Then `CCOC(=O)C1(N)CCCCC1`, with 110%; and `C=C(C)[C@@H]1CC[C@]2(C(=O)O)CC[C@]3(C)[C@H](CC[C@@H]4[C@@]5(C)C[C@@H](CC#Cc6ccc(C(F)(F)F)cc6)[C@H](O)C(C)(C)[C@@H]5CC[C@]43C)[C@@H]12`, with 7.01% (active); and `Clc1ccc2c(c1)-n1cccc1C(c1ccc3ccccc3c1)=NC2`, with 76.9%.
Then `CN1C(=O)/C(=C/c2ccc(C(=O)Nc3ncc(Cc4cccc(Cl)c4)s3)cc2)SC1=S`, with 88.2%.
Take `CN1CCN(Cc2ccc(NC(=O)c3cncc(C#Cc4cncc5[nH]ncc45)c3)cc2C(F)(F)F)CC1`: the growth was -28.9% (active).
Then `C=C(OC(C)=O)c1ccccc1`, with 72.9%.
In the case of `COC(=O)[C@H]1CCCN1C(=O)[C@H]1CCCN1C(=O)[C@@H](Cc1c[nH]c2ccccc12)NC(=S)Nc1cc(C(F)(F)F)cc(C(F)(F)F)c1` it was 31.2%.
Then `CCOC(CNCc1cc(C)c2[nH]c3ccccc3c2c1C)OCC`, with 86%; and `O=C(Nc1cc(Nc2ncccc2-c2ncnc3nc[nH]c23)ccc1F)c1cc(C(F)(F)F)cc(C(F)(F)F)c1`, with -11.3% (active); and `CCNc1nc(S(=O)(=O)CC)nc2ccccc12`, with 91.8%.
Consider `O=c1oc2c(cnc3ccccc32)cc1-c1cccs1`, for which the growth is 98.2%.
Then `COc1cc2c(cc1OCCCCCN1CCN(c3ncnc4ccccc34)CC1)N=CC1CCCN1C2=O` (stereo not given), with -25.8% (active); and `C=C1C(=O)O[C@H]2[C@H]1CC/C(COC(=O)c1ccc(C#N)cc1)=C\CC[C@@]1(C)O[C@@H]21`, with -33.6% (active); and `COc1ccc(C(=O)c2cc3c(N)c(C(=O)Nc4ccc(Cl)cc4)sc3nc2C)cc1`, with 62.9%.
Then `O=C1/C(=N/O)CCc2ccccc21`, with 59.1%; and `Cc1sc2nc(NCc3ccccc3)[nH]c(=O)c2c1C`, with 22.4%; and `COc1cc(/C=C2\C(=O)N(CC(O)COc3cc(O)c4c(=O)cc(-c5ccccc5)oc4c3)c3ccccc32)cc(OC)c1O` (stereo not given), with 80.5%.
Regarding `COc1ncc(-c2ccc3nccc(C#CCCCCC(=O)O)c3c2)cc1NS(=O)(=O)c1ccc(F)cc1F`, the growth is 26.8%.
Then `Cc1nc2ccccc2c(/C=C/c2ccc(Br)cc2)c1C(=O)/C=C/c1ccccc1`, with 2.74% (active); and `Cc1nc2cc(Nc3nc(Nc4ccc(F)cc4)nc(-c4cccs4)n3)ccc2n1Cc1ccccc1`, with 28.1%.
Then `CC(C)CC(=O)Nc1n[nH]c2c1CN(C(=O)C1CCN(C)CC1)C2(C)C`, with -26.2% (active).
Then `CCc1ccc(NC(=O)N[C@@H](Cc2cc(F)cc(F)c2)C(=O)N[C@@H]2C(=O)N3C[C@H](O)C[C@H]3C(=O)N3CCOC[C@H]3C(=O)N[C@@H](C)C(=O)N3C[C@H](C)C[C@H]3C(=O)O[C@H]2C)cc1`, with 23.8%; and `COc1ccc2c(c1)N(Cc1ccc(Cl)cc1)CCC2N1CCCC1=O` (stereo not given), with 53.9%.
As to `C=CCNc1nc(O)c(/C=C2\C=Nc3ncccc32)s1`, the growth is -14.5% (active).
Then `CCCCC#Cc1c(I)n(C2OC(CO[Si](C)(C)C(C)(C)C)C3OC(C)(C)OC32)c(=O)n(C(=O)c2ccccc2)c1=O` (stereo not given), with 20.4%; and `O=C(N/N=C/C=C/c1ccc([N+](=O)[O-])o1)c1cc2ccccc2cc1O`, with 3.51% (active).
As for `C=C(C)[C@@H]1CC[C@]2(C(=O)O)CC[C@]3(C)[C@H](CC[C@@H]4[C@@]5(C)C[C@@H](CC#Cc6ccccc6)C(=O)C(C)(C)[C@@H]5CC[C@]43C)[C@@H]12`, the growth was 3.03% (active).
Then `N#C/C(=C\c1ccc(-c2cccc(C(F)(F)F)c2)o1)c1nc(-c2ccco2)cs1`, with 101%; and `COc1cc(NC(=O)c2sc3nc4c(cc3c2N)C(O)CCC4)cc(OC)c1` (stereo not given), with 73.2%; and `Cc1cc(C(=C2C=CC(=Nc3ccccc3)C=C2)c2ccc(Nc3ccccc3)cc2)ccc1N`, with 5.66% (active).
As to `O=[N+]([O-])c1ccc(Oc2ccc(-c3ccccc3)cc2)cc1`, the growth was 78.7%.
In the case of `C1=C\COCc2cc(ccc2OCCN2CCCC2)Nc2nccc(n2)-c2cccc(c2)COC/1` it was -34.6% (active); in that of `Cc1ccc(O)c(N)c1`, 115%.
In the case of `CCN1CCN(CC(=O)Nc2nc3ccc(NCc4ccc(Cl)cc4)cc3s2)CC1` it was 29%; in that of `CC(=O)CC1CCCC1c1ccc2ccccc2c1` (stereo not given), 101%; in that of `CN(C)CCCn1c2nc(=O)[nH]c(=O)c-2nc2cc(Cl)c(Cl)cc21`, 76%.
In the case of `COc1ccc(C2Nc3nc(SC)nc(N)c3N=C3c4ccccc4CCC32)cc1` (stereo not given) it was 71.1%; in that of `O=C(NCc1cccnc1)/C(=C\c1ccc(Br)cc1)S(=O)(=O)c1ccccc1`, 17.4%.
On to `NS(=O)(=O)c1ccc(Nc2nc(O)c(/C=C3\C=Nc4ccccc43)s2)cc1`, for which the growth is 95.4%.
